Experimental data reported in ChEMBL document CHEMBL1961873, “Compounds: GSK PKIS; Assays: Nanosyn kinase panel” (2012).

Columns and labels:
[1] = molecular target: T1, Inhibitor of nuclear factor kappa-B kinase subunit epsilon (Homo sapiens) (UniProt Q14164); details: at 1 µM;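 also: reported values are averaged percent inhibition figures against human IKKε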
T1 sequence (whole entry): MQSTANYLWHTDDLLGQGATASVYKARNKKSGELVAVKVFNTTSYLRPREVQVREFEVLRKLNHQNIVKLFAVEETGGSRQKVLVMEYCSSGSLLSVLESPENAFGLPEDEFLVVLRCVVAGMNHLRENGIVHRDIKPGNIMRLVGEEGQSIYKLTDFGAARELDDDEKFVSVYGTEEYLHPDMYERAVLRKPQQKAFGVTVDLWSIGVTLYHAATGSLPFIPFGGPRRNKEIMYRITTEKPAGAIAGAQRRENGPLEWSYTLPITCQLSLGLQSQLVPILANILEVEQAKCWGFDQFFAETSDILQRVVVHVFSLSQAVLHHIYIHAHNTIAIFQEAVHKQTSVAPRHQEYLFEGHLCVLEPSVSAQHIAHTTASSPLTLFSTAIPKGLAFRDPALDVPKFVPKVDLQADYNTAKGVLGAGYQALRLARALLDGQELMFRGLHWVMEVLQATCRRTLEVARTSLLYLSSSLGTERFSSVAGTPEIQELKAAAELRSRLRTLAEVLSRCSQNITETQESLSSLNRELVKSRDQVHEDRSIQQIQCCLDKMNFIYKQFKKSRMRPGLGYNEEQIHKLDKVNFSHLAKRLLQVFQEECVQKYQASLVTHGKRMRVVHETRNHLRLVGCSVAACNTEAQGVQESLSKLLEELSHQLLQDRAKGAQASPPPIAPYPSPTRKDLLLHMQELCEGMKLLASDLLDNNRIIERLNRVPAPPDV

[2] = molecular target: T2, Serine/threonine-protein kinase Nek1 (Homo sapiens) (UniProt Q96PY6); details: at 0.1 µM
T2 sequence (whole entry): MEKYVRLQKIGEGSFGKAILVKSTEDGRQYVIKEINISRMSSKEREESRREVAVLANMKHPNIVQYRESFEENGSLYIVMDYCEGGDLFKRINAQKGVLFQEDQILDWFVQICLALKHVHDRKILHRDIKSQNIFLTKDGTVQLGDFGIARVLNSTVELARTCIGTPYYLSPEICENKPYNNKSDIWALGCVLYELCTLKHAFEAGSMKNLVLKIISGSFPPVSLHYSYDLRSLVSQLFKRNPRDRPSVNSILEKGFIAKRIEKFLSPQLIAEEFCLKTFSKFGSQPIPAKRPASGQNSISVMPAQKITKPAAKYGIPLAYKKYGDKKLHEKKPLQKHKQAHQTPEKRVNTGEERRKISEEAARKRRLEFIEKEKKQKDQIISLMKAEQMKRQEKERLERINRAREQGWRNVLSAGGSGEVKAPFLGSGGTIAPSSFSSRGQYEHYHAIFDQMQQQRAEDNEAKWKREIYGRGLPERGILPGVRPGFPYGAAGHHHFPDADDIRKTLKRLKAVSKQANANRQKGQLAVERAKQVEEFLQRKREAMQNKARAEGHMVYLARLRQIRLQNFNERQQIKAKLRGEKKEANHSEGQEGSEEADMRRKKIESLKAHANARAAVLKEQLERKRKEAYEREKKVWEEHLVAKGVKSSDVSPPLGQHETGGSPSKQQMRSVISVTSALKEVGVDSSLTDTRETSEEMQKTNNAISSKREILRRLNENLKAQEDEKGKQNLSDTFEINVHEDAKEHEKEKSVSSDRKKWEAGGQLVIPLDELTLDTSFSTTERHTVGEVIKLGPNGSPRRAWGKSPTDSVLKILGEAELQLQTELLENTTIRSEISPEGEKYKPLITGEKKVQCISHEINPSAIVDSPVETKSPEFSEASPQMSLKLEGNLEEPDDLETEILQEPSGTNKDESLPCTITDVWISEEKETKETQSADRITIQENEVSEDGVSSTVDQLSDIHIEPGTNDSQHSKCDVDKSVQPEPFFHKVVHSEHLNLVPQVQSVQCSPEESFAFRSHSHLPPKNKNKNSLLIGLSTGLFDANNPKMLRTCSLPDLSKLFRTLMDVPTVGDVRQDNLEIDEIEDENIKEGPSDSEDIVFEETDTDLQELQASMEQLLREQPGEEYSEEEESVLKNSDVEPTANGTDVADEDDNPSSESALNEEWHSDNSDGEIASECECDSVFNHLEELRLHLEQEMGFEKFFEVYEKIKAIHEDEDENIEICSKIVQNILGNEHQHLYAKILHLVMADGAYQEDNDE

[3] = molecular target: T2, Serine/threonine-protein kinase Nek1 (Homo sapiens); details: at 1 µM
[4] = molecular target: T3, Serine/threonine-protein kinase Nek2 (Homo sapiens) (UniProt P51955); details: at 0.1 µM
T3 sequence (whole entry): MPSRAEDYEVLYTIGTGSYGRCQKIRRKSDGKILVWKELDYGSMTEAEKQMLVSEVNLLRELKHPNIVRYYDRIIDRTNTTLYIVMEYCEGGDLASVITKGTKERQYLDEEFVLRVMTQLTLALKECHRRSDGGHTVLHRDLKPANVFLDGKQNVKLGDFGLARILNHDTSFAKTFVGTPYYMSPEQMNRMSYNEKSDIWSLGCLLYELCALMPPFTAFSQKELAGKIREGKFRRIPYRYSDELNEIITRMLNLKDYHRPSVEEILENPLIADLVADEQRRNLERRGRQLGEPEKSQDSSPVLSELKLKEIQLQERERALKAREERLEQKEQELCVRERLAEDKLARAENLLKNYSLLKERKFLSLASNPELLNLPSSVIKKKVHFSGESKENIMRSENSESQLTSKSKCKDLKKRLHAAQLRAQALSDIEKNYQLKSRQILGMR

[5] = molecular target: T3, Serine/threonine-protein kinase Nek2 (Homo sapiens); details: at 1 µM
[6] = molecular target: Serine/threonine-protein kinase Nek6 (Homo sapiens) (UniProt Q9HC98); details: at 0.1 µM
Serine/threonine-protein kinase Nek6 (Homo sapiens), sequence (Q9HC98 whole entry): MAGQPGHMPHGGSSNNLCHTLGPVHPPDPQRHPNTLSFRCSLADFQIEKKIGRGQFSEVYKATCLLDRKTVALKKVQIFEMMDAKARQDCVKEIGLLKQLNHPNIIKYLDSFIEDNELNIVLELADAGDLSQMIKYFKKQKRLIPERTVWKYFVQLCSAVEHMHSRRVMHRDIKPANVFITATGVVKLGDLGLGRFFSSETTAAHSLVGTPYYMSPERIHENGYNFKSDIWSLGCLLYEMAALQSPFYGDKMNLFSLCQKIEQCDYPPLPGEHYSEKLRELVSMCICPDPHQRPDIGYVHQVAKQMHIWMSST

[7] = molecular target: Serine/threonine-protein kinase Nek6 (Homo sapiens) (UniProt Q9HC98); details: at 1 µM
[8] = molecular target: Serine/threonine-protein kinase Nek7 (Homo sapiens) (UniProt Q8TDX7); details: at 0.1 µM
Serine/threonine-protein kinase Nek7 (Homo sapiens), sequence (Q8TDX7 whole entry, looked up): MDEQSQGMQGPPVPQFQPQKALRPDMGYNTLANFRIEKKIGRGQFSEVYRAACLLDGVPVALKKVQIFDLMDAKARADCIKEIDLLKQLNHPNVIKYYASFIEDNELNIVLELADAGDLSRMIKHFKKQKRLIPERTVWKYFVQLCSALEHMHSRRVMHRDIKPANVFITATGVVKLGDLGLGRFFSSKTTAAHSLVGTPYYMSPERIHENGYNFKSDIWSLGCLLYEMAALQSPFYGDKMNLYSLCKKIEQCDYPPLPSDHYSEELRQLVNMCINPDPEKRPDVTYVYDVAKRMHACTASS

[9] = molecular target: Serine/threonine-protein kinase Nek7 (Homo sapiens) (UniProt Q8TDX7); details: at 1 µM
[10] = molecular target: T4, Serine/threonine-protein kinase Nek9 (Homo sapiens) (UniProt Q8TD19); details: at 0.1 µM
T4 sequence (whole entry): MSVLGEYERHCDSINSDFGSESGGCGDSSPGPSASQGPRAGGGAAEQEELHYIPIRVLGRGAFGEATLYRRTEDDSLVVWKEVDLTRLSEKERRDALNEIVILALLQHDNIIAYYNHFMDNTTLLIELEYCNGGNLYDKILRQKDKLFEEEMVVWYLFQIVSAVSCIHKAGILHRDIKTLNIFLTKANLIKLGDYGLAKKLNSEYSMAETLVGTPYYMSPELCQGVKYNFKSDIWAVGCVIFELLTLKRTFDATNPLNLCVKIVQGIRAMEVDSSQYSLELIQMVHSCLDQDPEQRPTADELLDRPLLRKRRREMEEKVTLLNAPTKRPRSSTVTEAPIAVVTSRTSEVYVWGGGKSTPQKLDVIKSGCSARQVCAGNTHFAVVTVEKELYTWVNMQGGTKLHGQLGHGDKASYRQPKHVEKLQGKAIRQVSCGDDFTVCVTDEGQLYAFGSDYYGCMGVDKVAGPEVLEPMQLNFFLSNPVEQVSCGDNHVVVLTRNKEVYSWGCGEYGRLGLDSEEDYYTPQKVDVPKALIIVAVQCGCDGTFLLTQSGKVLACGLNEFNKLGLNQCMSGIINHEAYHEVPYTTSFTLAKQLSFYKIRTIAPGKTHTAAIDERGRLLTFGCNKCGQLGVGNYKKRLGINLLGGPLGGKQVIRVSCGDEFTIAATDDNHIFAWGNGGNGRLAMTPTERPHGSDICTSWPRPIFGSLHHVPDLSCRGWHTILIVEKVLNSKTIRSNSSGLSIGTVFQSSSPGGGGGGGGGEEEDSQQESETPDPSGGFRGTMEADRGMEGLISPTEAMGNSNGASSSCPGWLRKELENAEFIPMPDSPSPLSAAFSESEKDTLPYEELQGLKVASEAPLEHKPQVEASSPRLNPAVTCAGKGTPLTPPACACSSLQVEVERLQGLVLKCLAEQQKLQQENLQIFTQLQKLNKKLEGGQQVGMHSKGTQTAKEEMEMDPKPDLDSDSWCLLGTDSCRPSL

[11] = molecular target: T4, Serine/threonine-protein kinase Nek9 (Homo sapiens); details: at 1 µM
[12] = molecular target: Serine/threonine-protein kinase PLK1 (Homo sapiens) (UniProt P53350); details: at 0.1 µM
Serine/threonine-protein kinase PLK1 (Homo sapiens), sequence (P53350 whole entry): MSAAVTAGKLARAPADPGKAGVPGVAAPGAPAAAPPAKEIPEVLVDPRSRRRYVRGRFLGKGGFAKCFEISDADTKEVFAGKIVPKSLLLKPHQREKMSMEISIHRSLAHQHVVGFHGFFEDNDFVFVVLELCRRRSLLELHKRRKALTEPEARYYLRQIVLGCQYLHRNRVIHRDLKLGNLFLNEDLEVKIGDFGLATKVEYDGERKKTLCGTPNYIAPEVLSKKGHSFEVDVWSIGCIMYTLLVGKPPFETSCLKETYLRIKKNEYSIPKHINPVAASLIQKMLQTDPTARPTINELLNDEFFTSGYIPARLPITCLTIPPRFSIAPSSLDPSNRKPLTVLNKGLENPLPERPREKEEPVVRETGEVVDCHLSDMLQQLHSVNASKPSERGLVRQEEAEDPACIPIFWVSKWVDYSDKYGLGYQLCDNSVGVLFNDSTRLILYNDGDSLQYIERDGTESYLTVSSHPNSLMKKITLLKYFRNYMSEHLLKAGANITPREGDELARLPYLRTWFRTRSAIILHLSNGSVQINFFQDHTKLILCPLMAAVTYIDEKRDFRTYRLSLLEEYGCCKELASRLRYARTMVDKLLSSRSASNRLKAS

[13] = molecular target: Serine/threonine-protein kinase PLK1 (Homo sapiens) (UniProt P53350); details: at 1 µM
[14] = molecular target: T5, Dual specificity protein kinase TTK (Homo sapiens) (UniProt P33981); details: at 0.1 µM
T5 sequence (whole entry): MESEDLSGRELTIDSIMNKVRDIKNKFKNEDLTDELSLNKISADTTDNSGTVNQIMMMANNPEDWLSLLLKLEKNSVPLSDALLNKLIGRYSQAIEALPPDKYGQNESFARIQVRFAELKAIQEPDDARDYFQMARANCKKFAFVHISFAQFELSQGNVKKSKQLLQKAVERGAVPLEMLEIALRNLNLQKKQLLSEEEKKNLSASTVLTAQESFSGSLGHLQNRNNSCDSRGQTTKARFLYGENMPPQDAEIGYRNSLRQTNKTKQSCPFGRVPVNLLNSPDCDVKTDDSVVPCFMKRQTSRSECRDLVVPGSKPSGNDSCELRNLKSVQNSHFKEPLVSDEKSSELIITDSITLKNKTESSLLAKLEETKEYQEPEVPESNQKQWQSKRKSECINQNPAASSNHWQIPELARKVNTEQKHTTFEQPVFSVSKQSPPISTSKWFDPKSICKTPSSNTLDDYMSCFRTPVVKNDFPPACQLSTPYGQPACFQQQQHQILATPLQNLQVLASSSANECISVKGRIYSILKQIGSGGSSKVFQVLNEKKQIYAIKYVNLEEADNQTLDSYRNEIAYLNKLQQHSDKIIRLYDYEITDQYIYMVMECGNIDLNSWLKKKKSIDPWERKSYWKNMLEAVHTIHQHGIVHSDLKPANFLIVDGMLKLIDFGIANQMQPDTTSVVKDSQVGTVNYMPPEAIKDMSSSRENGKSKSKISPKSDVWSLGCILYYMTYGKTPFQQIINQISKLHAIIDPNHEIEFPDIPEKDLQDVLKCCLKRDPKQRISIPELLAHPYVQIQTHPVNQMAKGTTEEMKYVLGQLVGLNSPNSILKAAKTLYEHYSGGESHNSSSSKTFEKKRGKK

[15] = system: T6, Receptor-type tyrosine-protein kinase FLT3 (Homo sapiens), P36888 [D835Y]; details: at 1 µM
T6 sequence (whole entry): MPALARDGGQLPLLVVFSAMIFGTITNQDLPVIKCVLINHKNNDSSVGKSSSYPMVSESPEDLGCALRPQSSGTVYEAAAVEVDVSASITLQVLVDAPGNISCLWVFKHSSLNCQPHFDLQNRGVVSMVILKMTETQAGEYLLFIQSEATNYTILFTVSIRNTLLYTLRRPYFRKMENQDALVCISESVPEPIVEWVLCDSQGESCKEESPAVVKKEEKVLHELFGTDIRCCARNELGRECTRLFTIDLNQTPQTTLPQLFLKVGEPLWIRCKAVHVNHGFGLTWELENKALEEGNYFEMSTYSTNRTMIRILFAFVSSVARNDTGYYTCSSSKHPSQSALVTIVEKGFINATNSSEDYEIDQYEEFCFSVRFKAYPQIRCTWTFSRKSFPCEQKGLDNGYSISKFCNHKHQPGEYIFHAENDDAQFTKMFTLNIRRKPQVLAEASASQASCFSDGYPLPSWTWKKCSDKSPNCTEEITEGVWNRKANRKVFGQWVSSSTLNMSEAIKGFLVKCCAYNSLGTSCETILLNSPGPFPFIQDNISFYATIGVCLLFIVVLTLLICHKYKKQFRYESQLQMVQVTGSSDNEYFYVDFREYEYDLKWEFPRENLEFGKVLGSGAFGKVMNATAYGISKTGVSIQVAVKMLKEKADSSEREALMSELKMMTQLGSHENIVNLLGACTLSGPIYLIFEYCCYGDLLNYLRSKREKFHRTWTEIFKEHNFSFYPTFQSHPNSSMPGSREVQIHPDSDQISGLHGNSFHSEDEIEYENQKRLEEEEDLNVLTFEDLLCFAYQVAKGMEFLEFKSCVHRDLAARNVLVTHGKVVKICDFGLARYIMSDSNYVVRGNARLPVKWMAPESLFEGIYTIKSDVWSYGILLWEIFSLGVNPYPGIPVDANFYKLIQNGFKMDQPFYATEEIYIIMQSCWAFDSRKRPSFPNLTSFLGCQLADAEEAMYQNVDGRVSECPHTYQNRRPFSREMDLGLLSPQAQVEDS

[16] = molecular target: Vascular endothelial growth factor receptor 3 (Homo sapiens) (UniProt P35916); details: at 0.1 µM
Vascular endothelial growth factor receptor 3 (Homo sapiens), sequence (P35916 whole entry): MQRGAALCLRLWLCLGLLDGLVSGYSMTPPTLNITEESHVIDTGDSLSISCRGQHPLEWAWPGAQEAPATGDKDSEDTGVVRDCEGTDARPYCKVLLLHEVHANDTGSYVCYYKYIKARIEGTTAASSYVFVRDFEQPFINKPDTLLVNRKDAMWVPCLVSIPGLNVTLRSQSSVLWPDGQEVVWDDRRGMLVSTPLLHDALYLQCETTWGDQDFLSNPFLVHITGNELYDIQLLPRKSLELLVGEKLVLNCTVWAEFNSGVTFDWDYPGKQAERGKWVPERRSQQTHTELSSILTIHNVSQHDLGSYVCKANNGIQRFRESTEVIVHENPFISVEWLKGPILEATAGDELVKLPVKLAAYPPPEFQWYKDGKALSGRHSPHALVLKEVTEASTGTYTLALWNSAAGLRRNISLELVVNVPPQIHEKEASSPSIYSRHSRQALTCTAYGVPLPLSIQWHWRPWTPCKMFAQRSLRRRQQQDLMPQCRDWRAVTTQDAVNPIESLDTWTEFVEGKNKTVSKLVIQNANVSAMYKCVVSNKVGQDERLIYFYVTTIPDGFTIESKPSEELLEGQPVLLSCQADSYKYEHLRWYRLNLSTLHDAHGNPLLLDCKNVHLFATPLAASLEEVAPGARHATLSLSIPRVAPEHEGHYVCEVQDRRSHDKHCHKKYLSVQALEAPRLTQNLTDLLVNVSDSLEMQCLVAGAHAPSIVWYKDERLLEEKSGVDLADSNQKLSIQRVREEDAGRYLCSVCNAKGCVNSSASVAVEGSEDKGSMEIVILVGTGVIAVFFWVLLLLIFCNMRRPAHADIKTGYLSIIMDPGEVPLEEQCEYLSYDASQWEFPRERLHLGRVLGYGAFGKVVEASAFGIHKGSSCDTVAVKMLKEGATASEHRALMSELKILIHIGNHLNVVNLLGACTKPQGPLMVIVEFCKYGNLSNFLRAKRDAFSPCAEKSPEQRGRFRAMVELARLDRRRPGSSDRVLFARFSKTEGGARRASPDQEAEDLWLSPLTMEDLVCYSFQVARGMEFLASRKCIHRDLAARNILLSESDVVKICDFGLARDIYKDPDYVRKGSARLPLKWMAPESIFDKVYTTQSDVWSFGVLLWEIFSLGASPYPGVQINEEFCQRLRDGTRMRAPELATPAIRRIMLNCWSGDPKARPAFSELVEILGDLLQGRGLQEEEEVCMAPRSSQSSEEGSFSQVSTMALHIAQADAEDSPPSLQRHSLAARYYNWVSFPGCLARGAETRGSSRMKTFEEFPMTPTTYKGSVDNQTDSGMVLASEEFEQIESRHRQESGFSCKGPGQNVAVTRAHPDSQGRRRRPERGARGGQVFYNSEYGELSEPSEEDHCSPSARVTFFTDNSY

[17] = molecular target: Vascular endothelial growth factor receptor 3 (Homo sapiens) (UniProt P35916); details: at 1 µM
[18] = molecular target: Macrophage colony-stimulating factor 1 receptor (Homo sapiens) (UniProt P07333); details: at 0.1 µM
Macrophage colony-stimulating factor 1 receptor (Homo sapiens), sequence (P07333 whole entry): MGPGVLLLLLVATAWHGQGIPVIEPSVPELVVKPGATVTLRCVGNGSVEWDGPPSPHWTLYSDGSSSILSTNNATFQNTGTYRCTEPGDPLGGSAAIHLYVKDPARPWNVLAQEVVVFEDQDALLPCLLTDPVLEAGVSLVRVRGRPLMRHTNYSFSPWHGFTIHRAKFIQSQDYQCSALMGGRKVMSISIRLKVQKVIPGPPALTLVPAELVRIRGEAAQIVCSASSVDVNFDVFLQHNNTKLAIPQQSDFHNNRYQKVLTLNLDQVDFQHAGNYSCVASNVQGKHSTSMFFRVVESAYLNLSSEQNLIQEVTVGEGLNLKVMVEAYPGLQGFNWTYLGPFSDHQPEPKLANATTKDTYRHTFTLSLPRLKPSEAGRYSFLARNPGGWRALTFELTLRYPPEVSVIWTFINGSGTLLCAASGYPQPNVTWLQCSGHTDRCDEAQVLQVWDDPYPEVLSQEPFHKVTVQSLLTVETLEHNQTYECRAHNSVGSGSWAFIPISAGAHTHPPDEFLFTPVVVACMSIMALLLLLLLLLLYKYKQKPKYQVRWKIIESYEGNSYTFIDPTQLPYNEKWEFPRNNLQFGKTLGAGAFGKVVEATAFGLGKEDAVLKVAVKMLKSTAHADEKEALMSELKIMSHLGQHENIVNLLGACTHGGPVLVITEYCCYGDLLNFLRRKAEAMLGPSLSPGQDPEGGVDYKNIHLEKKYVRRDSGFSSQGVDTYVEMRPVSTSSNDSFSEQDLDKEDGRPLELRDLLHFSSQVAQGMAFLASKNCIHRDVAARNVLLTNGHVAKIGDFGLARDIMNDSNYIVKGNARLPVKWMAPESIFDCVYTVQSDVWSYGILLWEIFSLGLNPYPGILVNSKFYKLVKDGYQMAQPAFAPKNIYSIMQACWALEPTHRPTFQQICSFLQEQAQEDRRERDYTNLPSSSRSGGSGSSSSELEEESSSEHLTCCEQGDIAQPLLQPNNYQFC

[19] = molecular target: Macrophage colony-stimulating factor 1 receptor (Homo sapiens) (UniProt P07333); details: at 1 µM
[20] = molecular target: Tyrosine-protein kinase Fyn (Homo sapiens) (UniProt P06241); details: at 0.1 µM
Tyrosine-protein kinase Fyn (Homo sapiens), sequence (P06241 2-537 limits assumed): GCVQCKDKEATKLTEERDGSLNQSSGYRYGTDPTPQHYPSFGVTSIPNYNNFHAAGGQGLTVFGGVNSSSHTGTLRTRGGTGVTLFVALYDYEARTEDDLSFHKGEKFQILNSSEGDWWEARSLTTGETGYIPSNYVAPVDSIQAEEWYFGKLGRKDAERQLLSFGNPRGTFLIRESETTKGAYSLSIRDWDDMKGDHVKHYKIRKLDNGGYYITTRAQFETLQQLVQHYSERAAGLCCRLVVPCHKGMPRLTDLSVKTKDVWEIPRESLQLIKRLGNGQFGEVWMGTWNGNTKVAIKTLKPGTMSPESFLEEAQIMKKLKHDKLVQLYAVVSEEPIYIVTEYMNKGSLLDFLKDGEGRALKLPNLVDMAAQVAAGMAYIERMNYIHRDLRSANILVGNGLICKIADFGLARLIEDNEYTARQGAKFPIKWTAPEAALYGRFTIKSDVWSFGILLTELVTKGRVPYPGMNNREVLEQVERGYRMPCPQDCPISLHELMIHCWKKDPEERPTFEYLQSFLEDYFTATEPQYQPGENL

Question: Which inhibition [1] does the source give for `COc1cc(Nc2nccc(-c3cnn4ncccc34)n2)cc(OC)c1` here?
Answer: The inhibition was 28.2%.

Question: What about the inhibition [2] of the same compound?
Answer: Its inhibition is 2.05%.

Question: And the inhibition [3]?
Answer: The inhibition was 19.3%.

Question: And the inhibition [4]?
Answer: Its inhibition is 2.03%.

Question: And the inhibition [5]?
Answer: The inhibition was 12%.

Question: What about the inhibition [6] of the same compound?
Answer: Its inhibition is -0.86%.

Question: And the inhibition [7]?
Answer: The inhibition was 2.06%.

Question: What about the inhibition [8] of the same compound?
Answer: The inhibition was 2.07%.

Question: And the inhibition [9]?
Answer: Its inhibition is 3.54%.

Question: And the inhibition [10]?
Answer: Its inhibition is 17.3%.

Question: And the inhibition [11]?
Answer: The inhibition was 69.9%.

Question: What about the inhibition [12] of the same compound?
Answer: Its inhibition is 6.63%.

Question: What about the inhibition [13] of the same compound?
Answer: Its inhibition is 36.9%.

Question: And the inhibition [14]?
Answer: Its inhibition is 7.15%.

Question: What about the inhibition [15] of the same compound?
Answer: The inhibition was 77.3%.

Question: What about the inhibition [16] of the same compound?
Answer: Its inhibition is 10.4%.

Question: What about the inhibition [17] of the same compound?
Answer: The inhibition was 45.4%.

Question: And the inhibition [18]?
Answer: The inhibition was 68.2%.

Question: And the inhibition [19]?
Answer: The inhibition was 94.2%.

Question: And the inhibition [20]?
Answer: The inhibition was 7.87%.
